# This is a sample that favours compounds with a hit; in the whole collection about 12% have one here.
# HP1b binding inh: inhibitors of HP1-beta chromodomain binding to methylated histone tails; P83916; AlphaScreen HP1-beta / biotin-H3K9me3 peptide binding; Potency, µM (series often up to 114 µM), for inactives: at the top dose activity change, negative = inhibition, most hits filed as inhibitors; 390,000 tested, 0.56% active; AID 540317; note: nearly all actives have a fitted effect of over 70% in size
# Target sequence (P83916 whole entry, looked up): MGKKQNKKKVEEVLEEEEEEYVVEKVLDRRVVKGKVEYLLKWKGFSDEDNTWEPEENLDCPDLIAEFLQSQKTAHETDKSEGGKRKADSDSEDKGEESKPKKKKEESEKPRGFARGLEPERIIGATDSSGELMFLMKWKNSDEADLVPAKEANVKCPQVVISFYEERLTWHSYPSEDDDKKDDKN
#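 Compound inhibition of the preformed complex between 50 nM HP1-beta and 50 nM biotinylated H3K9me3 peptide was read by AlphaScreen. Buffer was PBS pH 7.4 with 0.01% Tween-20. Incubations ran 30 min at room temperature, with 10 ug/mL donor/acceptor beads.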
# BAZ2B block: blocks human BAZ2B | Q9UIF8 | AlphaScreen BAZ2B-H3K14Ac peptide displacement | Potency, µM (top dose mostly 114 µM), for inactives: at the highest dose activity change, negative = inhibition, usual class: inhibitors | 360,000 tested, 4.4% active; note: % is set by controls: 0 for no effect and ±100 for the full control effect; nearly all actives have a fitted effect of over 60% in size
#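 Inhibition is scored as reduced AlphaScreen emission. The BAZ2B/b-H3(5-23)K14Ac complex (50 nM each) in PBS pH 7.4, 0.01% Tween-20 meets compound (up to 110 uM) for 30 min at RT before bead addition.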
# Sfp PPTase inh: inhibitors of Bacillus subtilis Sfp phosphopantetheinyl transferase | Q9F4F7 | Biochemical Sfp PPTase activity, qHTS | Potency, µM, for inactives: largest response in the series, negative = inhibition, hits mostly inhibitors | 310,000 tested, 3.5% active | AID 1490;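 note: the enzyme is Sfp with the accession as filed and its product quenches rhodamine fluorescence; 0% = enzyme reaction without inhibitor and -100% = no enzyme wells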
#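 Sfp 15 nM + cpd, 15 min RT; start w/ rhodamine-CoA 5 uM, BHQ-2-YbbR 12.5 uM (final); 50 mM Hepes pH 7.6, 10 mM MgCl2, 0.01% NP-40, 0.01% BSA; read 525/598 nm at 0 and 30 min.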
# JMJD2A Tudor inh: JMJD2A Tudor domain (human) inhibition. O75164. AlphaScreen JMJD2A-Tudor / H3K4me3 peptide binding. Potency, µM (highest dose often 114 µM), inactives show top-dose activity change, negative = inhibition, usual class: inhibitors. 390,000 tested, 4.4% active. AID 504339; note: % is set by controls: 0 for no effect and ±100 for the full control effect; nearly all actives have a fitted effect of over 50% in size
# G9a block: inhibitors of human histone lysine methyltransferase G9a. G9a H3K9 monomethylation, AlphaScreen, 2 h. Potency, µM (doses to about 102 µM), inactives show at the highest dose activity, negative = inhibition, most hits filed as inhibitors. 350,000 tested, 8.8% active; note: % is set by controls: 0 for no effect and ±100 for the full control effect; nearly all actives have a fitted effect of over 75% in size
# Target sequence (Q96KQ7 913-1193 limits assumed): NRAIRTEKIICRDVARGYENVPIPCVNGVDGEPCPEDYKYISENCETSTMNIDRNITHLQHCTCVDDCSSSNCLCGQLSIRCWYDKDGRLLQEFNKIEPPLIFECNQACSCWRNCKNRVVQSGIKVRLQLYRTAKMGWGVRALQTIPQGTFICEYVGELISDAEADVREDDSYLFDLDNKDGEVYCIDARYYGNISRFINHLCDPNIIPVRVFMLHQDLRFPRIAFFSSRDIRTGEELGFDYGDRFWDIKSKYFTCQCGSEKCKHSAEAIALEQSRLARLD
#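 Quantitative HTS format: methyltransferase activity on a biotin-tagged H3K9 peptide is measured by AlphaScreen, using a rabbit anti-monomethyl-H3K9 antibody with streptavidin donor and anti-IgG acceptor beads. Final levels are 20 nM enzyme, 500 nM peptide, 20 uM SAM; 2 h RT.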
# The depositor's hits bear a star; ? = inconclusive; . = not tested or not shown; [ ] = remark or other dose. Calls come from the whole dose curve; as a rule, active = well fitted curve in the direction sought with a large enough effect; inconclusive = small, poorly fitted or top-dose-only effect, or another doubt; inactive = no such curve, though single readings can be large; an effect the other way counts as inactive or inconclusive. Potency is the fitted concentration of half-maximal effect.
SMILES,HP1b binding inh,BAZ2B block,Sfp PPTase inh,JMJD2A Tudor inh,G9a block
COC(=O)N1C(=O)[C@@](CC(C)C)(c2ccccc2)N1C(=O)OC,.,-31%,-9%,.,50µM*
CC(=O)Nc1ccc(C(=O)CSc2nnc(C)o2)cc1,12%,0%,-9%,-3%,-14%[59 µM]
Cc1ccc(NCc2nnc(SCC(=O)Nc3cccc(O)c3)n2CC2CCCO2)c(C)c1 (centres undefined),-8%,?,-10%,?,56µM*
Brc1ccc(CNCCCSc2nnnn2-c2ccccc2)cc1,41%,-19%,.,-1%,0%[59 µM]
CCOC(=O)CC(=O)CSc1nc2c(cc1C#N)CCCCCC2,75%,5%,-17%,5%,-9%
O=C(NNS(=O)(=O)c1ccccc1)C1CCN(S(=O)(=O)c2ccccc2)CC1,30%,4%,-13%,-4%,22µM*
CCOc1ccc(/C(O)=C2/C(=O)C(=O)N(CCN(CC)CC)C2c2ccco2)cc1 (centres undefined),26%,-5%,14%,-27%,-10%[59 µM]
CCOc1ncccc1C(=O)OCC(=O)c1ccc(Br)s1,70%,.,.,25%,.
COCCCN=C1NN=C(c2cc(C)n(-c3ccccc3)c2C)CS1,-7%,?,-21%,-36%,71µM*
COc1ccc(/C(O)=C2/C(=O)C(=O)N(CC3CCCO3)C2c2ccc(O)c(OC)c2)cc1 (centres undefined),-18%,-6%,2%,-26%,50µM*
Cc1ccc(C2C(=O)c3ccccc3C2=O)cc1,1%,?,2%,-15%,?
CC[C@@]12CCCN3CCc4c(n(c5ccccc45)C(=O)C1)[C@H]32,.,.,18%,.,-22%[0.843 µM]
CN(C)/C=C1/C(=O)N(c2ccc([N+](=O)[O-])cc2)N=C1c1ccccc1,.,-34%,-2%,.,?
Cc1ccnc(NS(=O)(=O)c2ccc(NC(=O)/C=C/c3cccs3)cc2)n1,31%,-18%,27%,-8%,21%
COc1ccc(/C=C/C(=O)c2cc(F)ccc2OC(=O)c2ccccc2)cc1OC,8%,.,.,-20%,.
Cc1ccc(S(=O)(=O)N2CCN(C(=O)COC(=O)CNC(=O)c3ccccc3)CC2)c(C)c1,10%,4%,.,-16%,-22%
CC[C@@H](C)[C@H](CNC)NC[C@@H](Cc1cccc2ccccc12)NCCc1cccc(C(F)(F)F)c1,10%,?,79µM*,?,45µM*
CSc1ccccc1C(=O)Nc1ccccc1C(=O)N1CCCC1,57%,-8%,6%,2%,-2%[59 µM]
Cc1ccc(CNC(=O)C2CCC(=O)N(CCc3ccc(Cl)cc3)C2)cc1 (centres undefined),7%,-2%,-13%,-18%,.
Cc1ccc(NC(=O)C2Cc3ccccc3C(=O)O2)cc1 (centres undefined),14%,1%,11%,-6%,-3%
COc1cc(C2NC(=O)N(C)C3=C2C(=O)CCC3)cc(OC)c1OC (centres undefined),25%,9%,6%,-12%,-9%
CN(C(=O)CSc1n[nH]c(-c2cccs2)n1)C1CCS(=O)(=O)C1 (centres undefined),32%,28%,.,-12%,50µM*
COc1cc(OC)c2c(c1C(CCN1CCCC1)c1ccc(N(C)C)cc1)OC(=O)CC2c1ccc(N(C)C)cc1 (centres undefined),?,.,-16%,16µM*,.
Cc1cc(C)n(CCCNCC(O)c2ccccc2)n1 (centres undefined),?,?,-18%,79µM*,22µM*
Cc1ccc(CSC2=NCCN2S(=O)(=O)c2ccc(F)cc2)cc1,89%,23%,-7%,62%,.
SMILES,HP1b binding inh,BAZ2B block,Sfp PPTase inh,JMJD2A Tudor inh,G9a block
O=c1c(-n2cncn2)c[nH]n1-c1cccc(Cl)n1,?,50µM*,56µM*,50µM*,?
CS(=O)(=O)N(CC(=O)NCCSCc1ccccc1)c1ccccc1,22%,11%,2%,-13%,11%
Cc1ccc(S(=O)(=O)NN=C2C(=O)C3CCC2C3Cl)cc1 (centres undefined),49%,.,.,?,.
COc1ccc(C2C(C(=O)c3ccc(C)o3)=C(O)C(=O)N2Cc2cccnc2)cc1OC (centres undefined),25%[57 µM],-26%,4%,20µM*,50µM*
CCc1ccc(NC(=S)N(Cc2ccc(Cl)cc2)Cc2ccc(C(=O)O)cc2)cc1,-17%,-13%,18µM*,-30%,-36%
Cc1cccc(NC(=O)c2c(N)sc3c2CCC(C)C3)c1 (centres undefined),13%,-3%,.,-27%,13µM*
COc1cc(/C=N/Nc2ccc(Cl)c(C(=O)O)c2)ccc1OC(=O)c1ccccc1F,-11%,?,-22%,?,40µM*
CCOc1ccc(-c2nnc3ccc(SCC(=O)N4CCN(c5ccccc5)CC4)nn23)cc1,68%,.,.,-4%,.
CCOc1ccc(S(=O)(=O)N2CCOCC2)cc1NC(=O)C1CSC2(C)CCC(=O)N12 (centres undefined),15%,-17%,.,-2%,45µM*
CCOc1ccc(NC(=S)NNC(=S)Nc2cccc(C(F)(F)F)c2)cc1,-2%,?,35µM*,-24%,.
Cc1c(Cl)cccc1NC(=S)Nc1ccc2[nH]c(=O)[nH]c2c1,-12%,-24%,56µM*,5%[11.4 µM],15%[12.7 µM]
O=C(/C=C/c1ccco1)NC(=S)Nc1ccccc1N1CCOCC1,-24%,?,-1%,?,?
COCCSc1ccccc1C(=O)N1CCOCC1,24%,-7%,79µM*,-10%,?
Clc1ccccc1CN1CCN(/N=C/C=C/c2ccco2)CC1,?,32µM*,56µM*,45µM*,.
CSc1nsc(SCC(=O)Nc2ccccc2F)n1,21%,-2%,5%,9%,12%
Cc1cnc(C(=O)NCC(c2ccccc2)c2ccccc2)cn1,50%,8%,-2%,-4%[11.4 µM],9%
COc1cc(C(=O)NNC(=O)CN2C(=O)NC(C)(c3ccc(C)cc3)C2=O)cc(OC)c1OC (centres undefined),38%,-4%,.,-8%,10%[12.7 µM]
CC(=O)NNc1nc(-c2ccccc2)cs1,11%,-35%,20µM*,?,?
COc1cccc(N2CCN(C(=O)c3cc4cc(Cl)ccc4[nH]3)CC2)c1,-3%,-37%,7%,?,71µM*
COc1cccc(-c2cc(C(F)(F)F)n3ncc(S(=O)(=O)c4ccccc4)c3n2)c1,22%,-1%,3%,-18%,-9%[12.7 µM]
COc1ccc(NC(=S)N(Cc2ccc(Cl)cc2)Cc2ccc(C(=O)O)cc2)cc1Cl,12%,?,50µM*,-25%,?
COc1ccc(N2CCN(C(=O)COc3ccc(Cl)cc3Cl)CC2)cc1,-16%,?,5%,?,6.3µM*
O=C(NNC(=O)c1ccccc1F)c1ccc2nc[nH]c2c1,33%,?,18%,-14%,15%
Cc1ccc(-c2nc3ccccn3c2Nc2ccccc2)o1,12%,-31%,20µM*,-8%,50µM*
O=C(N/C(=C/c1ccc([N+](=O)[O-])cc1)C(=O)N1CCCC1)c1ccccc1,-19%,-4%,7%,-7%,22%
CCc1nc(NCc2ccccn2)c2oc3ccccc3c2n1,35%,?,13%,-23%,25µM*
COC(=O)c1ccc(OCC(O)Cn2cnc3cc(C)c(C)cc32)cc1 (centres undefined),11%,-17%,.,?,9%[59 µM]

# Source: PubChem BioAssay (National Center for Advancing Translational Sciences (NCATS))
